# Source: PubChem (National Center for Advancing Translational Sciences (NCATS))
# Only some compounds are listed: those with a hit (about 10% of all), similar ones and a draw of the others.
# G9a block = qHTS Assay for Inhibitors of Histone Lysine Methyltransferase G9a. Histone-lysine N-methyltransferase EHMT2 (Homo sapiens), Q96KQ7. G9a H3K9 monomethylation, AlphaScreen, 2 h. 350,000 tested, 8.8% active. Potency, µM (doses to about 102 µM), inactives show top-dose activity, negative = inhibition, most hits filed as inhibitors. AID 504332, 2011; also: potency is read from the fitted curve at half-maximal effect; % is scaled to controls: 0 for no effect and ±100 for the full control effect; nearly all actives have a fitted effect of over 75% in size
#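 Using a bead-based AlphaScreen, monomethylated H3K9 product from 2 h room-temperature reactions (G9a 20 nM, peptide 500 nM, SAM 20 uM) was detected with 0.5 ug/mL rabbit anti-H3K9me1 antibody.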
# JMJD2A Tudor = qHTS Assay for Inhibitors of JMJD2A-Tudor Domain. Lysine-specific demethylase 4A (Homo sapiens), O75164. Potency, µM (top dose mostly 114 µM), for inactives: at the highest dose activity change, negative = inhibition, usual class: inhibitors. AlphaScreen JMJD2A-Tudor / H3K4me3 peptide binding. 390,000 tested, 4.4% active. AID 504339, 2011; also: potency is read from the fitted curve at half-maximal effect; % is scaled to controls: 0 for no effect and ±100 for the full control effect; nearly all actives have a fitted effect of over 50% in size
# Six1-Eya2 blk = qHTS Assay for Inhibitors of the Six1/Eya2 Interaction | Homeobox protein SIX1 (Homo sapiens) + Protein phosphatase EYA2 (Homo sapiens), … | AlphaScreen GST-Six1/His-Eya2 binding, biochemical; hits give low values | activity change, % (concentration not given with the values) | 360,000 tested, 0.56% active; in the data active = activity change below about -65%; inconclusive = mostly about -30% to -63%; also: % is scaled to controls: 0 for no effect and ±100 for the full control effect
# Target sequence (O00167 whole entry, looked up): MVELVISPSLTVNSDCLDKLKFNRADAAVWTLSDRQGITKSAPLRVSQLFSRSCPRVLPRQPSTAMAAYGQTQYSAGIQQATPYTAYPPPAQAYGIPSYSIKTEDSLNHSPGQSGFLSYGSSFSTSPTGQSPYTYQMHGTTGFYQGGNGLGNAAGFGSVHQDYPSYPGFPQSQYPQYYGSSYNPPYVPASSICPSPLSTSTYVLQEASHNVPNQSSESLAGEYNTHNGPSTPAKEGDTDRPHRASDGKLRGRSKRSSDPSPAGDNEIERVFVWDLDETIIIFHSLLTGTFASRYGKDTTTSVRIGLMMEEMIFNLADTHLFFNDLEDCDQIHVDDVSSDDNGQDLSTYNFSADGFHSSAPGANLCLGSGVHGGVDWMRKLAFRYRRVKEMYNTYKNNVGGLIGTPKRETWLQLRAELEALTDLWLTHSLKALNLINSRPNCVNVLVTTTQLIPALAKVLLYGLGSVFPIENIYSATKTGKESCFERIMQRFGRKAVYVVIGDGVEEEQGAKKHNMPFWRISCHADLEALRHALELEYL
# Target sequence (Q15475 whole entry, looked up): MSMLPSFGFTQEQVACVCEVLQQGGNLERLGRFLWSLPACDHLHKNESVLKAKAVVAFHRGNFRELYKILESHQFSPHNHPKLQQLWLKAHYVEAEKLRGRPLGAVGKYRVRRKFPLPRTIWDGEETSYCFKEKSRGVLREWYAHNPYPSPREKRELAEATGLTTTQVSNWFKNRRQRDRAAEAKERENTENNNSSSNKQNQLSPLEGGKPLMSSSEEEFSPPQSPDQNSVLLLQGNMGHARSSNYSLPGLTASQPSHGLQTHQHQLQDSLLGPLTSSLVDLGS
#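 AlphaScreen with GST-Six1 and His-Eya2 (5X mix: 250 nM and 500 nM), glutathione donor and nickel acceptor beads; buffer 50 mM Tris pH 8.0, 300 mM NaCl, 1 mM TCEP; 1 h at 37 C in the dark.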
# CtBP-E1A inh = qHTS Assay for Inhibitors of the CtBP/E1A Interaction; AlphaScreen GST-E1A/His-CtBP binding, 1536-well; hits give low values; 340,000 tested, 0.49% active; AID 651724, 2012; activity change, % (concentration not given with the values); in the data active = activity change below about -65%; inconclusive = mostly about -30% to -63%; also: % is scaled to controls: 0 for no effect and ±100 for the full control effect
#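 In 5 uL wells, 23 nL compound meets equimolar GST-E1A and His-CtBP (5X stock 125 nM each) for 2 h, 37 °C. Beads (5X, 50 ug/mL) then 1 h, 37 °C, dark.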
# BAZ2B inh = qHTS Assay for Inhibitors of BAZ2B. AID 504333, 2011. 360,000 tested, 4.4% active. Bromodomain adjacent to zinc finger domain protein 2B (Homo sapiens), Q9UIF8. Potency, µM (doses to about 114 µM), for the others: at the highest dose activity change, negative = inhibition, most hits filed as inhibitors. AlphaScreen BAZ2B-H3K14Ac peptide displacement; also: potency is read from the fitted curve at half-maximal effect; % is scaled to controls: 0 for no effect and ±100 for the full control effect; nearly all actives have a fitted effect of over 60% in size
#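 BAZ2B (50 nM) with biotin-H3(5-23)K14Ac peptide (50 nM) in PBS pH 7.4, 0.01% Tween-20, preformed 30 min, then compound 30 min at room temperature; top concentration 110uM. AlphaScreen streptavidin donor/nickel chelate acceptor beads (10 ug/mL final), 20 min dark, signal read.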
# HP1b binding inh = HTS for Inhibitors of HP1-beta Chromodomain Interactions with Methylated Histone Tails; 390,000 tested, 0.56% active; AlphaScreen HP1-beta / biotin-H3K9me3 peptide binding; Chromobox protein homolog 1 (Homo sapiens), P83916; AID 540317, 2011; Potency, µM (highest dose often 114 µM), without a hit: at the top dose activity change, negative = inhibition, most hits filed as inhibitors; also: potency is read from the fitted curve at half-maximal effect; nearly all actives have a fitted effect of over 70% in size
#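 AlphaScreen: HP1-beta (50 nM) preformed 30 min with biotin-H3(1-18)K9me3 peptide (50 nM) in PBS pH 7.4, 0.01% Tween-20. Compound added for 30 min at RT, then streptavidin donor/nickel chelate acceptor beads (10 ug/mL) for 30 min.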
# * hit, by the source's call; ? = inconclusive; / = not tested or not shown; ! = not confirmed by another sample; [ ] = another dose, or the depositor's remark. Unless noted, calls follow the shape of the dose curve; as a rule, active = well fitted inhibition curve with a large enough effect; inconclusive = small, poorly fitted or top-dose-only effect; inactive = no such curve, though single readings can be large or run the other way.
SMILES,G9a block,JMJD2A Tudor,Six1-Eya2 blk,CtBP-E1A inh,BAZ2B inh,HP1b binding inh
O=S(=O)(Nc1ccccc1)c1ccc(NS(=O)(=O)c2c(F)cccc2F)cc1,50µM*,-14%,0,15,-4%,21%
CCCc1cc(=O)[nH]c2nnc(SCCC(C)C)n12,10%[59 µM],-3%,/,/,4%,46%
CC(C)(C)c1csc(NC(=O)CCS(=O)(=O)c2ccc(F)cc2)n1,/,/,14,-8,/,/
Cc1nn(C)c(C)c1NC(=O)CCl,45µM*,-26%,-1,-8,35µM*,17%
CNc1cc(NS(=O)(=O)c2ccc(N)cc2)nc(NC)n1,11%[12.7 µM],89µM*,2,-22,50µM*,19%
CCOc1ccc2nc(N=NC3=C(O)CC(C)(C)CC3=O)sc2c1,?,?,-4,1,45µM*,?
CCN(CC(=O)Nc1c(C(=O)OC)[nH]c2ccc(Cl)cc12)c1ccc2c(c1)OCO2,28µM*,56µM*,?,-21,40µM*,?
CCOC(=O)c1cc(S(=O)(=O)N2CCN(c3ccc(OC)cc3)CC2)[nH]n1,?,-33%,/,/,-25%,15%[57 µM]
Cc1ccc(NC(=O)c2csnn2)c(C)c1,14µM*,-18%[57.1 µM],-1,8,4%,63%
OC(c1ccc(Cl)cc1)c1nccc2ccccc12 (stereo unspecified),40µM*,-27%,-20,/,-38%,21%
Cc1ccc2nc(-c3ccc(NC(=O)CCN4C(=O)c5ccccc5C4=O)cc3)sc2c1,45µM*,-8%,2,20,-19%,33%
c1ccc2[nH]c(-c3ccnc4ccccc34)nc2c1,8.9µM*!,-13%,-6,4,?,40%
CCc1nn(C(CC)C(=O)NCc2ccc(OC)c(OC)c2)c(=O)c2cc3oc(C)cc3n12 (stereo unspecified),3%[59 µM],-5%,/,/,-26%,17%
O=C(Nc1cccc(-c2nn3c(=O)cc(N4CCNCC4)nc3s2)c1)C1CCNCC1,/,-29%,/,/,/,/
CCc1cccc(NC(=O)C2CCCN2S(=O)(=O)c2ccccc2C(F)(F)F)c1 (stereo unspecified),11%,1%,-1,11,4%,43%
O=C(N/N=C/C(Cl)=C\c1ccccc1)c1ccco1,/,-6%,-14,-77*,-11%,15%
COc1ccc(-c2csc(Cc3nnc(N4CCOCC4)n3-c3ccccc3)n2)cc1,50µM*,-21%,0,-2,5%,19%
CNC(=S)N1CCN=C1Nc1nc(C)cc(C)n1,-2%,-12%,4,4,-31%,33%
Cc1nc(NS(=O)(=O)c2ccc(Cl)s2)c2c3c(sc2n1)CCCC3,50µM*,-26%,-8,/,-29%,18%
Nn1c(SCC(=O)NCCC2=CCCCC2)nnc1-c1cccnc1,45µM*,-25%,6,-2,4%,19%
CC(C)C[C@H](NC(=O)c1nc[nH]c1C(=O)NCCCCCN)C(=O)OCc1ccccc1,/,79µM*,-3,-6,/,13%
CC(=O)Oc1oc(-c2ccccc2)nc1C=Nc1ccccc1,50µM*,-18%,3,-2,-5%[57.1 µM],37%
O=C(NCc1ccccc1)C1C(c2ccccc2)=Nc2ccccc2N1C(=O)c1cccnc1 (stereo unspecified),/,/,-3,-13,/,/
COc1cc(NC(=S)N2CCC(C(N)=O)CC2)c(OC)cc1Cl,45µM*,-19%,-3,-1,-19%,17%
Fc1cccc(Cl)c1-c1nnc2ccc3ccccc3n12,32µM*,-34%,2,1,/,-16%
SMILES,G9a block,JMJD2A Tudor,Six1-Eya2 blk,CtBP-E1A inh,BAZ2B inh,HP1b binding inh
CCC(c1nnnn1Cc1ccccc1)N1CCN(c2ccccc2)CC1 (stereo unspecified),-10%[12.7 µM],-24%,-13,-12,-14%,8%
CCCc1nnc(NC(=O)c2nc(S(=O)(=O)Cc3ccc(C)cc3)ncc2Cl)s1,13µM*,-16%,?,-24,-20%,55%
c1nc(NCCCN2CCOCC2)c2cc(-c3ccc4c(c3)OCO4)ccc2n1,/,-28%,/,/,/,/
NC(=O)c1cc2ccccc2o/c1=N\NC(=O)c1ccccc1O,32µM*,-20%,1,-12,?,48%
Cn1ccc2cc(S(=O)(=O)N3CCC(C(=O)NCCc4ccccc4)CC3)ccc21,6%[59 µM],8%,/,/,5%,23%[57 µM]
COc1ccc(OC)c(NC(=O)C2(C)CCN2C(=O)CC2CC2)c1 (stereo unspecified),/,/,2,0,/,/
Cc1[nH]n(-c2ccc([N+](=O)[O-])cc2)c(=O)c1C=NCCN1CCN(C(=O)c2ccc(Br)cc2)CC1,?,-11%,-3,-13,-5%,25%
Cc1cccc(NC(=O)c2ccccc2Br)n1,22µM*,-1%,-6,6,8%,33%
O=C(NCc1ccccc1Cl)c1ccc2c(c1)N(Cc1ccccc1)C(=O)c1ccccc1S2,2%[59 µM],-16%,/,/,22%,58%
COc1cc(Cl)c(S(=O)(=O)NCc2ccccn2)cc1Cl,?,-11%,-1,5,-14%,8%
Nc1ccc2c(c1Br)Cc1ccccc1-2,/,?,-28,-3,/,?
Cc1cccc(NNC(=O)C(=O)NNc2cccc(C)c2)c1,?,1%,1,/,-12%,31%
Cc1ccc(S(=O)(=O)NC(C(=O)N2CCOCCOCCOCCOCC2)C(C)C)cc1 (stereo unspecified),?,-9%,10,12,-21%,24%
CCOc1ccccc1Nc1nc(-c2cccc(Cl)c2)c2c(n1)-c1ccccc1OC2,25µM*,56µM*,/,/,?,-33%
